Active and inactive are the calls of the source. Unless noted, the rule behind the calls is not given here.
Key:
[1] = Brca1-Bard1 BiLC signal decrease – luminescence, single concentration, counter-screen for Mdm2/MdmX interaction inhibitor project, confirmation (AID 504668); settings: Brca1/Bard1 bimolecular luciferase complementation counterscreen, at 8 µM, stronger effect = higher value
[2] = NFkB reporter suppression in cystic fibrosis bronchial cells – cell-based, uHTS hits, panel, cytotoxicity readout, dose response (AID 624344); settings: CF bronchial epithelial cells, PAF-induced NFkB reporter inhibition, with PAF, run 1; at 79 µM (top of the series) unless noted
[3] = as above; settings: CF bronchial epithelial cells, PAF-induced NFkB reporter inhibition, with PAF, run 2; at 79 µM (top of the series) unless noted
[4] = biological target: Tumor necrosis factor receptor superfamily member 10B (Homo sapiens) (UniProt O14763); test: viability loss of caspase-8 NB7 cells with TRAIL – with/without TRAIL, luminescence panel, confirmation (AID 651596; in the data active = activity above about 50%); settings: NB7 neuroblastoma + caspase-8, TRAIL sensitization, NB7 Caspase-8, with TRAIL, mean of runs, at 10 µM, stronger effect = higher value
Tumor necrosis factor receptor superfamily member 10B (Homo sapiens), sequence (O14763 whole entry, looked up): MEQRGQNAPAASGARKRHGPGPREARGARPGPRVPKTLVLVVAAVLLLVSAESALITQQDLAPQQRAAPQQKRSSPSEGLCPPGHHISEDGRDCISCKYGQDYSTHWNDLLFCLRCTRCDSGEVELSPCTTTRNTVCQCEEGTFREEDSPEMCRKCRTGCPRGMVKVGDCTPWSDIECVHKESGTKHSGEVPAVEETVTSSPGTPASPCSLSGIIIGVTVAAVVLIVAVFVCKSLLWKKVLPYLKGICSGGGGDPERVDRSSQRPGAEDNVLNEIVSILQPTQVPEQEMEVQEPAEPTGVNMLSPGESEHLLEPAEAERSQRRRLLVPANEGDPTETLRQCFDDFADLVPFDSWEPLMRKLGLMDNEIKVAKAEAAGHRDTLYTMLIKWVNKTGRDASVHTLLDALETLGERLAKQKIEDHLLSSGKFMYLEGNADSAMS

[5] = as above; settings: NB7 neuroblastoma + caspase-8, without TRAIL, NB7 Caspase-8, without TRAIL, mean of runs, at 10 µM

Compound	inhibition [1]	inhibition [2]	inhibition [3]	activity [4]	activity [5]
Cc1ccc(NC(=O)Nc2nnc(-c3ccncc3)s2)cc1C	23.3% (active)	102%	114%	–	–
CCOC(=O)Nc1ccc2c(c1)N(C(=O)CCN(CC)CC)c1ccccc1S2=O (stereo not given)	29.9% (active)	102%	107%	–	–
Cc1cc(N2CCOCC2)c2c(N)c(Br)cc(C)c2n1	35.4% (active)	118%	97.8%	–	–
COc1ccc(-c2cncnc2-c2ccc(OC)cc2O)cc1	27.2% (active)	101%	93.5%	–	–
Clc1cncc(Cl)c1N/N=C/c1ccncc1	27.6% (active)	105%	118%	–	–
CC(=O)c1cccc(NC(=O)Nc2cccnc2)c1	27.6% (active)	119%	93.2%	–	–
C=C(C)COc1ccc(-c2[nH]ncc2-c2ccc(OC)cc2)c(O)c1	28.9% (active)	114%	105%	–	–
CCOc1cc(Br)c(Br)c(C=Nc2ccc(NC(C)=O)cc2)c1O	33.1% (active)	105%	115%	–	–
Cc1[nH]nc2ncc(C(=O)c3ccccc3O)cc12	30.4% (active)	109%	92.1%	–	–
O=C(Nc1nc2ccc(F)cc2s1)C1CCN(S(=O)(=O)c2cc([N+](=O)[O-])ccc2Cl)CC1	25.5% (active)	105%	112%	–	–
CCn1c(Oc2ccccc2F)nc2c1c(=O)n(C)c(=O)n2C	23.1% (active)	113%	96.5%	–	–
Cc1[nH]nc2nc(SCC(=O)NCCC3=CCCCC3)n(-c3ccc(Br)cc3)c(=N)c12	31.1% (active)	100%	111%	58.5%	88.4%
Cc1cccc(Nc2ncnc3ccc(Br)cc23)c1	25.6% (active)	103%	110%	–	–
COc1cccc(-c2nnc3sc(C4CCCCC4)nn23)c1	25% (active)	111%	104%	–	–
Nc1ncnc(NCc2ccc(F)cc2)c1[N+](=O)[O-]	27% (active)	99%	98.9%	–	–
O=[N+]([O-])c1ccc2ncnc(N3CCN(Cc4ccc5c(c4)OCO5)CC3)c2c1	24.3% (active)	112%	91.3%	–	–
O=C(/C=C/c1cccc([N+](=O)[O-])c1)n1cnc2ccccc21	24.6% (active)	102%	111%	–	–
COc1ccc(-c2cn[nH]c2-c2ccc(OC)cc2O)cc1	32.5% (active)	103%	112%	–	–
Clc1cccc(Nc2ncnc3ccc(Br)cc23)c1	35.6% (active)	109%	104%	–	–

Compound	inhibition [1]	inhibition [2]	inhibition [3]	activity [4]	activity [5]
COc1ccc(-c2csc3ncnc(NCCO)c23)cc1	26.2% (active)	104%	113%	–	–
CCN(CC)S(=O)(=O)c1ccc(NC(=O)Nc2cccc(C(F)(F)F)c2)cc1	35.2% (active)	114%	99.2%	82.6%	71.3%
Cn1c(Oc2ccc(Cl)cc2)c(C=O)c2ccccc21	34.4% (active)	104%	109%	–	–
Cc1ccc2nc(C(F)(F)F)c(C#N)c(N)c2c1	25.7% (active)	114%	106%	–	–
Cn1c(=O)c2c(nc(Oc3ccc4ccccc4c3)n2C)n(C)c1=O	33.6% (active)	93.3%	81.7%	–	–
c1cc2[nH]snc2c2nc(C3CC3)nc12	26.4% (active)	101%	118%	–	–
Cc1nc2sc(C(N)=O)c(N)c2c(C)c1CC(=O)c1ccccc1	31.4% (active)	101%	80.3%	–	–
OCCCNc1ncnc2scc(-c3ccc(Cl)cc3)c12	33.2% (active)	115%	103%	–	–
O=C(Nc1cccc2[nH]ncc12)c1ccc(F)cc1	25% (active)	102%	95.5%	–	–
Cn1nnnc1Sc1ncnc2scc(-c3ccc[nH]3)c12	29.2% (active)	66.8%	61.6%	–	–
COc1cccc(NC(=O)Nc2nnc(CC(=O)NCc3ccccc3)s2)c1	35.1% (active)	79.8%	83.7%	–	–
COc1ccc2cc(C(N)=O)c(=Nc3ccc(C)cc3)oc2c1	35.2% (active)	87.6%	75.7%	–	–
COc1ccc(-c2cc(=O)oc3c(C)c(OC(=O)c4cccs4)ccc23)cc1	32.9% (active)	66.8%	93%	–	–
COc1ccc(Cc2nnc(SCc3ccc([N+](=O)[O-])cc3)o2)cc1	28.9% (active)	113%	97.4%	–	–
CCOc1ccc(-n2c(C)c(C(C)=O)c3cc(O)ccc32)cc1	31.2% (active)	90%	88.2%	–	–
COc1cc2cncc(Cc3ccc(Cl)cc3)c2cc1OC	26.2% (active)	104%	109%	–	–
COc1ccc2[nH]c3c(c2c1)CC(C)NC3=O (stereo not given)	33.6% (active)	103%	112%	–	–
COC1(OC)C=CC(=O)C=C1NC(=O)c1ccccc1OC(C)=O	35.6% (active)	101%	113%	–	–

Source: PubChem BioAssay
